# Laboratory results published in article PMC7862700, “An all-to-all approach to the identification of sequence-specific readers for epigenetic DNA modifications on cytosine”.
# What was measured:
# Experiment in all cases: DAPPL (digital affinity profiling via proximity ligation, sequencing); 10 mM Tris-HCl pH 7.5, 50 mM NaCl, 1 mM DTT, 4% glycerol, room temperature, 30 min; GST-TFs on glutathione beads, 16-mer random dsDNA library, 0.1% formaldehyde crosslink after washing; high values mean tight binding
# FEV = target: T1, FEV (Homo sapiens, UniProt Q99581 1-238); details: protein: recombinant; tags: N-terminal GST; dsDNA, one strand shown
# T1 sequence: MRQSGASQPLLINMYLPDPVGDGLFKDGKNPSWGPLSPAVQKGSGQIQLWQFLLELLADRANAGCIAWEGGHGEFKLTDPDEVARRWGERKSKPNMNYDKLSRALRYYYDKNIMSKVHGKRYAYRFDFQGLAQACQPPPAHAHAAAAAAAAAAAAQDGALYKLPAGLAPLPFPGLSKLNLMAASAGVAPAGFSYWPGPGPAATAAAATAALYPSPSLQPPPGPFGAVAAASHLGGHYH
# How it was run: (§1)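 A tag-only sample was pooled with DNA-barcoded human transcription factors that had been expressed in yeast as GST fusions and captured on glutathione beads. The pools were incubated for 30 min at room temperature with 200 nmole of a random double-stranded 16-mer DNA library in Tris/NaCl/DTT/glycerol buffer, then washed, crosslinked with 0.1% formaldehyde, proximity-ligated (BsaI/T4 ligase, 1 h, 37 °C), PCR-amplified and sequenced on an Illumina NextSeq500. Binding signal is each hexamer's read frequency for a factor divided by its frequency for the tag-only sample.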
# ETV5 = ETV5 (Homo sapiens, UniProt P41161 1-510); details: protein: recombinant; tags: N-terminal GST; dsDNA, one strand shown
# Sequence of ETV5 (P41161 whole entry): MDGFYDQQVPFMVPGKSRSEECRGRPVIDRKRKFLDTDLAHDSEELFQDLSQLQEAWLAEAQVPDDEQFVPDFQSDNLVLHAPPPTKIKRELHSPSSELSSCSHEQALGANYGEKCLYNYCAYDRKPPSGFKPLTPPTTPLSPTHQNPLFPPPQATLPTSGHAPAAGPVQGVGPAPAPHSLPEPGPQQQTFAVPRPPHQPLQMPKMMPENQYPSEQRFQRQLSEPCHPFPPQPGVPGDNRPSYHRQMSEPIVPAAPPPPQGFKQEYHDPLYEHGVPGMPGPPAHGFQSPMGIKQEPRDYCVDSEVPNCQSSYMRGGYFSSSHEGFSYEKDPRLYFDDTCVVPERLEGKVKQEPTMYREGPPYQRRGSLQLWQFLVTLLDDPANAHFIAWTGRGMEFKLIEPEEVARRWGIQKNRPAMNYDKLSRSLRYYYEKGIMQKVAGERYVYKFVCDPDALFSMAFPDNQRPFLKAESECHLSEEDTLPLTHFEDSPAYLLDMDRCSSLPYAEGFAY
# How it was run: as §1
# HSF1 = HSF1 (Homo sapiens, UniProt Q00613 1-529); details: protein: recombinant; tags: N-terminal GST; chain copies: 3; dsDNA, one strand shown
# Sequence of HSF1 (Q00613 whole entry): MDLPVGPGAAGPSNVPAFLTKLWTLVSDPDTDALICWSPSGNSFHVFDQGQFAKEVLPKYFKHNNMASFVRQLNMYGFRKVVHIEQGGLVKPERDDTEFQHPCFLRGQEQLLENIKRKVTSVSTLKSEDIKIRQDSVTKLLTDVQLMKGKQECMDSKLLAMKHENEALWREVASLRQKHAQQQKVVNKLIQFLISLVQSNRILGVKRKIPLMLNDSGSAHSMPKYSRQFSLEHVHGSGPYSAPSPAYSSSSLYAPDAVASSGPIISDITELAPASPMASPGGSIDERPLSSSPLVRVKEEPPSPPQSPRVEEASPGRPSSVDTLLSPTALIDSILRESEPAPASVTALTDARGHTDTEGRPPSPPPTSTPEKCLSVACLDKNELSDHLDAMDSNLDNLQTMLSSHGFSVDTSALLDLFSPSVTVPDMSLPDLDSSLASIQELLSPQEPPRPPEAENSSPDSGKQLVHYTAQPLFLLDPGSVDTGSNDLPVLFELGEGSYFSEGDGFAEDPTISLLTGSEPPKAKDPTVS
# How it was run: as §1
# SPIC = target: T2, SPIC (Homo sapiens, UniProt Q8N5J4 1-248); details: protein: recombinant; tags: N-terminal GST; dsDNA, one strand shown
# T2 sequence: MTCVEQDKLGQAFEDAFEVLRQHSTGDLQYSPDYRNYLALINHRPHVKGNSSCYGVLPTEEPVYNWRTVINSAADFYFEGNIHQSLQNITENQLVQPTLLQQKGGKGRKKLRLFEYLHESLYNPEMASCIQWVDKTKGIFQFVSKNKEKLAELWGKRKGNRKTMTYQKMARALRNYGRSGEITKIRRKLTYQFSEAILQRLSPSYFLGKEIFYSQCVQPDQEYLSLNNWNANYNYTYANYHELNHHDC
# How it was run: as §1
# ELF4 = ELF4 (Homo sapiens, UniProt Q99607 1-663); details: protein: recombinant; tags: N-terminal GST; dsDNA, one strand shown
# Sequence of ELF4 (Q99607 whole entry): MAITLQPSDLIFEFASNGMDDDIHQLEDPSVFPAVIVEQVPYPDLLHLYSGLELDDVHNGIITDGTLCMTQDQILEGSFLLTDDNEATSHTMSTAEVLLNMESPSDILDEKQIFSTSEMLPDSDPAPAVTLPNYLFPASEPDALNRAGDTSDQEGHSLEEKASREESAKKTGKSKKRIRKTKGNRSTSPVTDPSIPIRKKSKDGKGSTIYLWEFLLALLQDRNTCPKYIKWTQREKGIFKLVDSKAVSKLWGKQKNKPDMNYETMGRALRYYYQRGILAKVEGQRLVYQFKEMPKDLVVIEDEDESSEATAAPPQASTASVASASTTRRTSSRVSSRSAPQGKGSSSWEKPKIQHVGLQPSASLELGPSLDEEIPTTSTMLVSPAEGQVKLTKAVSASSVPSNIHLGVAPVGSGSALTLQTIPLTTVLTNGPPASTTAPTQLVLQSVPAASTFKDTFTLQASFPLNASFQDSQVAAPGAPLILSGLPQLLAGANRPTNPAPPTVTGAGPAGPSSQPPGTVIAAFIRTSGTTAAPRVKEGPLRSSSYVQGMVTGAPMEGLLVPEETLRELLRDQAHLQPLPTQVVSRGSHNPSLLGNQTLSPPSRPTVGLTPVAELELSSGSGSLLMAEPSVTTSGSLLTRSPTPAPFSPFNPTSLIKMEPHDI
# How it was run: as §1
# ELK4 = target: T3, ELK4 (Homo sapiens, UniProt P28324-2 1-405); details: protein: recombinant; tags: N-terminal GST; dsDNA, one strand shown
# T3 sequence: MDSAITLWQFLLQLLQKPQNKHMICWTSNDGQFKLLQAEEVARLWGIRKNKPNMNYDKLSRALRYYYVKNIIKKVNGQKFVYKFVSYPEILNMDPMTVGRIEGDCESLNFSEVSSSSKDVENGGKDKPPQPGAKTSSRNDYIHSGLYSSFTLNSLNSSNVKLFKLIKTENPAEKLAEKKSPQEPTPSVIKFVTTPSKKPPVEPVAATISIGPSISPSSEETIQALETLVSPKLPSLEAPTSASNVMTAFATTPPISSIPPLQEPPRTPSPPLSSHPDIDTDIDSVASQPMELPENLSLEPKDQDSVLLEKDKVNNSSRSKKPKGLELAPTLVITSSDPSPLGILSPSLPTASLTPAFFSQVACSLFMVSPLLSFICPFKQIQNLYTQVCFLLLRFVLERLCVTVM
# How it was run: as §1
# ETV2 = target: T4, ETV2 (Homo sapiens, UniProt O00321 1-342); details: protein: recombinant; tags: N-terminal GST; dsDNA, one strand shown
# T4 sequence: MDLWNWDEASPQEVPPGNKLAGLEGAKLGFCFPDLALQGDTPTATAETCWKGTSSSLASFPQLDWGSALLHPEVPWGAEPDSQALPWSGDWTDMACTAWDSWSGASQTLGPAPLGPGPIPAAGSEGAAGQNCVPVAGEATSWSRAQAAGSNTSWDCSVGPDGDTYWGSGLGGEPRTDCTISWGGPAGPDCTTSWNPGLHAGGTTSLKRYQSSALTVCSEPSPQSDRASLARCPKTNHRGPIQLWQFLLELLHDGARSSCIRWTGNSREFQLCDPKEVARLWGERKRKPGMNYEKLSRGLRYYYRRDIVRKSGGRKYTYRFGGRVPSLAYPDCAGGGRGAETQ
# How it was run: as §1
# ELF3 = target: T5, ELF3 (Homo sapiens, UniProt P78545 1-371); details: protein: recombinant; tags: N-terminal GST; dsDNA, one strand shown
# T5 sequence: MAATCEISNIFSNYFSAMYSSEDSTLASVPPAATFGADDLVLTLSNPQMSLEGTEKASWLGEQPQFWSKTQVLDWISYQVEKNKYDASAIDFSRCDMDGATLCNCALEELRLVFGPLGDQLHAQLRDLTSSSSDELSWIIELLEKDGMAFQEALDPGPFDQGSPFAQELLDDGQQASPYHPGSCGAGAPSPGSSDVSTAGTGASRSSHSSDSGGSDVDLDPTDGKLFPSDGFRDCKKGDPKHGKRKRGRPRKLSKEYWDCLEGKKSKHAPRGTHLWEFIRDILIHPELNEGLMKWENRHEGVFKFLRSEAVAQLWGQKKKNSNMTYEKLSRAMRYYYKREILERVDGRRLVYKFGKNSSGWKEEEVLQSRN
# How it was run: as §1
# CRX = CRX (Homo sapiens, UniProt O43186 1-299); details: protein: recombinant; tags: N-terminal GST; dsDNA, one strand shown
# Sequence of CRX (O43186 whole entry): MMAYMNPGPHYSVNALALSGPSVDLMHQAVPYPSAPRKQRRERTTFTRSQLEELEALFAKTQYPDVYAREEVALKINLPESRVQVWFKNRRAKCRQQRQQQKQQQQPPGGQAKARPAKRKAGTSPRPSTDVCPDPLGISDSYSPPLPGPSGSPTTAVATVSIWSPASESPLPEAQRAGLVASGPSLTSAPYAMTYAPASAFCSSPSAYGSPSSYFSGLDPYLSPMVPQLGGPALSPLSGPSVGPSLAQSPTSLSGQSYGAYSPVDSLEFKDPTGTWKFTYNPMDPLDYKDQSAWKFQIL
# How it was run: as §1
# ETV1 = ETV1 (Homo sapiens, UniProt P50549 1-477); details: protein: recombinant; tags: N-terminal GST; dsDNA, one strand shown
# Sequence of ETV1 (P50549 whole entry): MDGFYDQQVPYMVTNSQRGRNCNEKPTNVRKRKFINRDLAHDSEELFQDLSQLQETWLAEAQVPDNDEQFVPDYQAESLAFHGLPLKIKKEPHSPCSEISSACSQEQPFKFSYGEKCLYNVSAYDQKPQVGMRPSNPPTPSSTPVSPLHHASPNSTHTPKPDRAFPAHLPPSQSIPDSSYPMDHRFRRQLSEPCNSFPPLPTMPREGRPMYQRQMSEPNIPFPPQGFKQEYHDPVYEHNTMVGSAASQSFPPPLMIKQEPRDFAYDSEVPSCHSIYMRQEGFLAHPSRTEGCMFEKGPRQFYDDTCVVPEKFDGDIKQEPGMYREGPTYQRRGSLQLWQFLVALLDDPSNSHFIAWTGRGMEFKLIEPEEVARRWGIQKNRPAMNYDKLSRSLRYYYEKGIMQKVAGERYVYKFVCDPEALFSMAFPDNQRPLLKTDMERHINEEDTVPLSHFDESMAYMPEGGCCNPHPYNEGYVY
# How it was run: as §1
# ERF = target: T6, ERF (Homo sapiens, UniProt P50548 1-548); details: protein: recombinant; tags: N-terminal GST; dsDNA, one strand shown
# T6 sequence: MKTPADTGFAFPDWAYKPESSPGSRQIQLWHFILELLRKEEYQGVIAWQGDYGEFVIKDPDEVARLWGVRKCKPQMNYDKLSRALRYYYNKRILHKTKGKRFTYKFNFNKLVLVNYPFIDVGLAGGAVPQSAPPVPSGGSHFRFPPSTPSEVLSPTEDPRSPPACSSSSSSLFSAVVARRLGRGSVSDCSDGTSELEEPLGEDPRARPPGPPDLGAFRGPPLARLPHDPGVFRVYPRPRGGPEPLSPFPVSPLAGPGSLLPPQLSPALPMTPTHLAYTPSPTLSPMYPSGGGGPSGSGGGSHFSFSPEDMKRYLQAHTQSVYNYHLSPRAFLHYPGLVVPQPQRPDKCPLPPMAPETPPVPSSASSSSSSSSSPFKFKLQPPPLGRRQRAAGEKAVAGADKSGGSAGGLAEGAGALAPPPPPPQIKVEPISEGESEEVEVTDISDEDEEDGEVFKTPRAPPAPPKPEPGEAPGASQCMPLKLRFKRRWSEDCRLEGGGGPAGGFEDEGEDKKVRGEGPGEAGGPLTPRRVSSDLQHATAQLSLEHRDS
# How it was run: as §1
# ETV3L = target: T7, ETV3L (Homo sapiens, UniProt Q6ZN32 1-361); details: protein: recombinant; tags: N-terminal GST; dsDNA, one strand shown
# T7 sequence: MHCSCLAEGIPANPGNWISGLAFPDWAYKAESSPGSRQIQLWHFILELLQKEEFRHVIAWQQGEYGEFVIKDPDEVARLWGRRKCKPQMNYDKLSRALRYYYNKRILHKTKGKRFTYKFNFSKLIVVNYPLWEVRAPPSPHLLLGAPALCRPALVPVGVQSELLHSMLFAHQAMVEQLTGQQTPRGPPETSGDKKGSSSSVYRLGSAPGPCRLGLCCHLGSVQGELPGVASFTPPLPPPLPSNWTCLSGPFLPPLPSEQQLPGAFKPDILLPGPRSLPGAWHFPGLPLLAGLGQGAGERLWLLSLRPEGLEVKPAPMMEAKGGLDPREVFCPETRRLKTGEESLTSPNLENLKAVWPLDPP
# How it was run: as §1
# ETS2 = target: T8, ETS2 (Homo sapiens, UniProt P15036 1-469); details: protein: recombinant; tags: N-terminal GST; dsDNA, one strand shown
# T8 sequence: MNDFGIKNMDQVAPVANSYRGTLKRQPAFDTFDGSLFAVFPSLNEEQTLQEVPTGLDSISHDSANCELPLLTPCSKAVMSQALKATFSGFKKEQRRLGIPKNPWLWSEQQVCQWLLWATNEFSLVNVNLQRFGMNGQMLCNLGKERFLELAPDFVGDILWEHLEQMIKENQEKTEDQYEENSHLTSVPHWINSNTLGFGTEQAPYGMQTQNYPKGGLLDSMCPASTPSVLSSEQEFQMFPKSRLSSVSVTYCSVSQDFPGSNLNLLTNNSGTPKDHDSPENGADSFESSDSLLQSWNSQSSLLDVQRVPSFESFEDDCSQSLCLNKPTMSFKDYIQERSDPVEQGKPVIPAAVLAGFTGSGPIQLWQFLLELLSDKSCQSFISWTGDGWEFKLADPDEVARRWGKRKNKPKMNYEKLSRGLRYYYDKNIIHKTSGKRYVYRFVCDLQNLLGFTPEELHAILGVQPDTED
# How it was run: as §1
# SPDEF = target: T9, SPDEF (Homo sapiens, UniProt O95238 1-335); details: protein: recombinant; tags: N-terminal GST; dsDNA, one strand shown
# T9 sequence: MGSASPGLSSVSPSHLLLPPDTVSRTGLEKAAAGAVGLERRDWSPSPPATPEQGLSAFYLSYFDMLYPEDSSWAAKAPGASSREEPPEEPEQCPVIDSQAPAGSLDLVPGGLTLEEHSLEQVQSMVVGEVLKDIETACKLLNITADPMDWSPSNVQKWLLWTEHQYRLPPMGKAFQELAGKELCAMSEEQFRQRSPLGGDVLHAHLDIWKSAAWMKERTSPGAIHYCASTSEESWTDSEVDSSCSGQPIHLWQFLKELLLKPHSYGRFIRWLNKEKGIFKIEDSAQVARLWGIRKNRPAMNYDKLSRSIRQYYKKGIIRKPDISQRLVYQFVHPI
# How it was run: as §1
# ETV7 = target: T10, ETV7 (Homo sapiens, UniProt Q9Y603 1-341); details: protein: recombinant; tags: N-terminal GST; dsDNA, one strand shown
# T10 sequence: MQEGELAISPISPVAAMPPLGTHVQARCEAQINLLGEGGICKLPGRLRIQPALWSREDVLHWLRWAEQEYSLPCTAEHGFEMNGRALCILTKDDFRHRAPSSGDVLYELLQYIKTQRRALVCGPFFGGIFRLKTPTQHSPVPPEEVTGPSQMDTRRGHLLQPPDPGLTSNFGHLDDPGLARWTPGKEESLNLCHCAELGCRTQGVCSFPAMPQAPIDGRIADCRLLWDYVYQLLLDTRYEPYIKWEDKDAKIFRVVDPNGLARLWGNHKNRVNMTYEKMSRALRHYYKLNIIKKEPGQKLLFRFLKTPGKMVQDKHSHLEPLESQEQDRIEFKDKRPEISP
# How it was run: as §1
# ELF5 = target: T11, ELF5 (Homo sapiens, UniProt Q9UKW6-2 1-255); details: protein: recombinant; tags: N-terminal GST; dsDNA, one strand shown
# T11 sequence: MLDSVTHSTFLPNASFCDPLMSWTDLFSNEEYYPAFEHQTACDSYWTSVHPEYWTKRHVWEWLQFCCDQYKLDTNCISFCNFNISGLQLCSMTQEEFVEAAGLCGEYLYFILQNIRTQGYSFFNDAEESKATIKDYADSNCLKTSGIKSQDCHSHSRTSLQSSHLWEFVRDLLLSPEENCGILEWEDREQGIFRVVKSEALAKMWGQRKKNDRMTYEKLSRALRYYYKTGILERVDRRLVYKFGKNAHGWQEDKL
# How it was run: as §1
# ETV3 = target: T12, ETV3 (Homo sapiens, UniProt P41162-2 1-143); details: protein: recombinant; tags: N-terminal GST; dsDNA, one strand shown
# T12 sequence: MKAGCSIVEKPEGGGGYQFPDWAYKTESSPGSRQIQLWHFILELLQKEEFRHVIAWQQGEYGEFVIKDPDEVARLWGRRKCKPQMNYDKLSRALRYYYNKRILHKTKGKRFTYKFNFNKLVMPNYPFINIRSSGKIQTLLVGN
# How it was run: as §1
# ETV6 = ETV6 (Homo sapiens, UniProt P41212 1-452); details: protein: recombinant; tags: N-terminal GST; dsDNA, one strand shown
# Sequence of ETV6 (P41212 whole entry): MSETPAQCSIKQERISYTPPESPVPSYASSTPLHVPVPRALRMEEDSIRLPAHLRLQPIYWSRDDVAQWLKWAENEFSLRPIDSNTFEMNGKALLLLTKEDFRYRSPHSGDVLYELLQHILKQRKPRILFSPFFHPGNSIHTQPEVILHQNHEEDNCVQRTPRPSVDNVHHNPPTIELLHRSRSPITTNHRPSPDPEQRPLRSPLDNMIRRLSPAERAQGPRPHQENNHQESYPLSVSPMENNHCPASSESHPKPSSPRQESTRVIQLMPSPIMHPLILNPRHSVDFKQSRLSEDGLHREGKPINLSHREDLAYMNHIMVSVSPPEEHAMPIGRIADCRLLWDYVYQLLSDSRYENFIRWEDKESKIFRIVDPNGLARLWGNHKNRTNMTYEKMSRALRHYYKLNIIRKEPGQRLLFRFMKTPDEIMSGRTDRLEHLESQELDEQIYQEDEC
# How it was run: as §1
sequence,measurement,setting,value
AATTCT,binding signal,FEV,"1.29 fold enrichment (6-mer frequency, TF over GST control)"
same,binding signal,ETV5,"1.28 fold enrichment (6-mer frequency, TF over GST control)"
same,binding signal,HSF1,"2.25 fold enrichment (6-mer frequency, TF over GST control)"
same,binding signal,SPIC,"1.3 fold enrichment (6-mer frequency, TF over GST control)"
same,binding signal,ELF4,"1.33 fold enrichment (6-mer frequency, TF over GST control)"
same,binding signal,ELK4,"1.29 fold enrichment (6-mer frequency, TF over GST control)"
same,binding signal,ETV2,"1.4 fold enrichment (6-mer frequency, TF over GST control)"
same,binding signal,ELF3,"1.25 fold enrichment (6-mer frequency, TF over GST control)"
same,binding signal,CRX,"1.79 fold enrichment (6-mer frequency, TF over GST control)"
same,binding signal,ETV1,"1.32 fold enrichment (6-mer frequency, TF over GST control)"
same,binding signal,ERF,"1.33 fold enrichment (6-mer frequency, TF over GST control)"
same,binding signal,ETV3L,"1.29 fold enrichment (6-mer frequency, TF over GST control)"
same,binding signal,ETS2,"1.29 fold enrichment (6-mer frequency, TF over GST control)"
same,binding signal,SPDEF,"1.23 fold enrichment (6-mer frequency, TF over GST control)"
same,binding signal,ETV7,"1.26 fold enrichment (6-mer frequency, TF over GST control)"
same,binding signal,ELF5,"1.22 fold enrichment (6-mer frequency, TF over GST control)"
same,binding signal,ETV3,"1.25 fold enrichment (6-mer frequency, TF over GST control)"
same,binding signal,ETV6,"1.25 fold enrichment (6-mer frequency, TF over GST control)"
